Test results taken from PubChem BioAssay (NCATS).
Results filed as inconclusive are left out. Active and inactive are the calls of the source. Calls come from the whole dose curve; as a rule, active = well fitted curve in the direction sought with a large enough effect; inconclusive = small, poorly fitted or top-dose-only effect, or another doubt; inactive = no such curve, though single readings can be large; an effect the other way counts as inactive or inconclusive.

Assays:
PA-1 = assay: Primary qHTS to identify gynecologic anti-cancer compounds using libraries of approved drugs and bioactive compounds (AID 1345084); conditions: Gynecologic cancer cell panel viability, ATPlite luminescence, 48 h; series mostly up to 57.5 µM; note: nearly all actives have a fitted effect of over 55% in size
Method in brief: (§1)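 Measured: luminescence after ATPlite addition (15 min, RT). Exposure: 48 h, 37 C, 5% CO2.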

SKOV3 = assay: as above; conditions: Gynecologic cancer cell panel viability, ATPlite luminescence, 48 h; series mostly up to 57.5 µM
Method in brief: as §1

Tov-21-G = assay: as above; conditions: Gynecologic cancer cell panel viability, ATPlite luminescence, 48 h; series mostly up to 57.5 µM
Method in brief: as §1

Tov112D = assay: as above; conditions: Gynecologic cancer cell panel viability, ATPlite luminescence, 48 h; series mostly up to 57.5 µM
Method in brief: as §1

[1] = Drug repurposing screens with cells derived from glioblastoma tumor samples (AID 1345199); conditions: GBM patient neurospheres viability, ATP luminescence, 48 h; note: nearly all actives have a fitted effect of over 40% in size; note: potency is the fitted concentration of half-maximal effect
Method in brief: (§2)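 Four patient lines of CD133+ GBM neurospheres were screened at several concentrations; hits were retested in those lines plus three slower-growing GBM lines, using 48-hour treatment and ATP-based viability.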

astro = assay: as above; conditions: viability, ATP luminescence, 48 h; series mostly up to 45.9 µM
Method in brief: as §2

[2] = at 46.1 µM (top of the series), tumour line C
[3] = at 45.9 µM (top of the series), tumour line B
[4] = at 45.9 µM (top of the series), tumour line D
[5] = at 46 µM (top of the series), tumour line A
[6] = at 20 µM (top of the series), tumour line C
[7] = at 21.2 µM (top of the series), tumour line B
[8] = at 21.2 µM (top of the series), tumour line D
[9] = at 21.3 µM (top of the series), tumour line A
% is set by controls: 0 for no effect and ±100 for the full control effect.

O=C1[C@H]2CCCC[C@H]2C(=O)N1CCCCN1CCN(c2nsc3ccccc23)CC1
inactive: Potency (PA-1) | Potency (SKOV3) | Potency (Tov-21-G) | Potency (Tov112D)

CCCOC(C(=O)OC1CCN(C)CC1)(c1ccccc1)c1ccccc1
inactive: Potency (PA-1) | Potency (SKOV3) | Potency (Tov-21-G) | Potency (Tov112D)

NC(=O)C(=O)N/N=C/c1ccc([N+](=O)[O-])o1
inactive: Potency (PA-1) | Potency (SKOV3) | Potency (Tov-21-G) | Potency (Tov112D) | activity, negative = cell killing [1, 2] 10.3%
active: Potency ([1]; tumour line A) 35.5 µM

CC(=O)Oc1ccc(C(=C2CCCCC2)c2ccc(OC(C)=O)cc2)cc1
inactive: Potency (PA-1) | Potency (SKOV3) | Potency (Tov-21-G) | Potency (Tov112D) | activity, negative = cell killing [1, 3] -19.5% | activity, negative = cell killing [1, 4] -13.6% | activity, negative = cell killing [1, 5] -21.3%

CCOC(=O)/C=C(C)/C=C/C=C(C)/C=C/c1c(C)cc(OC)c(C)c1C
inactive: Potency (PA-1) | Potency (SKOV3) | Potency (Tov-21-G) | Potency (Tov112D)

Cc1onc(-c2c(Cl)cccc2Cl)c1C(=O)N[C@@H]1C(=O)N2[C@@H]1SC(C)(C)[C@@H]2C(=O)O
inactive: Potency (PA-1) | Potency (SKOV3) | Potency (Tov-21-G) | Potency (Tov112D) | activity, negative = cell killing [1, 3] -4.57% | activity, negative = cell killing [1, 4] -12.2% | activity, negative = cell killing [1, 5] -8.27% | activity, negative = cell killing [1, 2] 12.2%

CC(=O)O[C@]1(C(C)=O)CC[C@H]2[C@@H]3C[C@H](C)C4=CC(=O)CC[C@]4(C)[C@H]3CC[C@@]21C
inactive: Potency (PA-1) | Potency (SKOV3) | Potency (Tov-21-G) | Potency (Tov112D) | activity, negative = cell killing [1, 2] -19.7%
active: Potency ([1]; tumour line A) 17.8 µM

CC(=O)N/N=C/c1ccc([N+](=O)[O-])o1
inactive: Potency (PA-1) | Potency (SKOV3) | Potency (Tov-21-G) | Potency (Tov112D)

COc1cc2c(cc1OC)[C@@H]1CC(=O)[C@@H](CC(C)C)CN1CC2
active: Potency ([1]; tumour line A) 28.2 µM
inactive: Potency (PA-1) | Potency (SKOV3) | Potency (Tov-21-G) | Potency (Tov112D) | activity, negative = cell killing [1, 2] 1.4%

CN(C(=O)CN(CCO)CC(=O)N(C)C(C)(C)Cc1ccccc1)C(C)(C)Cc1ccccc1
inactive: Potency (PA-1) | Potency (SKOV3) | Potency (Tov-21-G) | Potency (Tov112D) | activity, negative = cell killing [1, 6] 7.73% | activity, negative = cell killing [1, 7] -8.65% | activity, negative = cell killing [1, 8] -0.577%
active: Potency ([1]; tumour line A) 10 µM

O=C(COc1ccc(Cl)cc1)N1CCN(Cc2ccc3c(c2)OCO3)CC1
active: Potency ([1]; tumour line A) 20 µM
inactive: Potency (PA-1) | Potency (SKOV3) | Potency (Tov-21-G) | Potency (Tov112D) | activity, negative = cell killing [1, 3] -2.59% | activity, negative = cell killing [1, 4] -28.6%

CC(C)NC[C@@H](O)COc1cccc2ccccc12
active: Potency ([1]; tumour line A) 28.2 µM
inactive: Potency (PA-1) | Potency (SKOV3) | Potency (Tov-21-G) | Potency (Tov112D) | activity, negative = cell killing [1, 3] -11.2% | activity, negative = cell killing [1, 4] -22.3% | activity, negative = cell killing [1, 2] -5.6% | Potency (astro)

CC1(C)O[C@@H]2C[C@H]3[C@@H]4C[C@H](F)C5=CC(=O)C=C[C@]5(C)[C@H]4[C@@H](O)C[C@]3(C)[C@]2(C(=O)CO)O1
inactive: Potency (PA-1) | Potency (SKOV3) | Potency (Tov-21-G) | Potency (Tov112D) | activity, negative = cell killing [1, 6] 3.76% | activity, negative = cell killing [1, 7] 2.57% | activity, negative = cell killing [1, 8] -8.48% | activity, negative = cell killing [1, 9] 19%

CC1(C)O[C@@H]2C[C@H]3[C@@H]4CCC5=CC(=O)CC[C@]5(C)[C@@]4(F)[C@@H](O)C[C@]3(C)[C@]2(C(=O)CCl)O1
inactive: Potency (PA-1) | Potency (SKOV3) | Potency (Tov-21-G) | Potency (Tov112D) | activity, negative = cell killing [1, 6] -1.51% | activity, negative = cell killing [1, 7] -4.88% | activity, negative = cell killing [1, 8] 2.26% | activity, negative = cell killing [1, 9] 3.38%

COc1cc(/C=C/C(=O)O[C@H]2CC[C@]34C[C@]35CC[C@]3(C)[C@@H]([C@H](C)CCC=C(C)C)CC[C@@]3(C)[C@@H]5CC[C@H]4C2(C)C)ccc1O
active: Potency (astro) 17.8 µM
inactive: Potency (PA-1) | Potency (SKOV3) | Potency (Tov-21-G) | Potency (Tov112D) | activity, negative = cell killing [1, 3] -21.5% | activity, negative = cell killing [1, 4] -21.3% | activity, negative = cell killing [1, 5] -29.3% | activity, negative = cell killing [1, 2] -22.4%

Cc1c(F)c(N2CCNC(C)C2)cc2c1c(=O)c(C(=O)O)cn2C1CC1 (stereo not drawn)
inactive: Potency (PA-1) | Potency (SKOV3) | Potency (Tov-21-G) | Potency (Tov112D) | activity, negative = cell killing [1, 3] -3.48% | activity, negative = cell killing [1, 4] 3.74% | activity, negative = cell killing [1, 5] -33% | activity, negative = cell killing [1, 2] -2.18% | Potency (astro)

OCc1ccccc1O
inactive: Potency (PA-1) | Potency (SKOV3) | Potency (Tov-21-G) | Potency (Tov112D) | activity, negative = cell killing [1, 3] -10.5% | activity, negative = cell killing [1, 4] -12.8% | activity, negative = cell killing [1, 5] -23.4% | activity, negative = cell killing [1, 2] -1.35% | Potency (astro)

COC(=O)[C@@H]1CC2=CC(=O)CC[C@]2(C)[C@@]23O[C@@H]2C[C@@]2(C)[C@@H](CC[C@@]24CCC(=O)O4)[C@H]13
inactive: Potency (PA-1) | Potency (SKOV3) | Potency (Tov-21-G) | Potency (Tov112D) | activity, negative = cell killing [1, 3] -3.02% | activity, negative = cell killing [1, 4] -20% | activity, negative = cell killing [1, 5] -25% | activity, negative = cell killing [1, 2] -18.4% | Potency (astro)

Cc1cccn2c(=O)c(-c3nnn[nH]3)cnc12
inactive: Potency (PA-1) | Potency (SKOV3) | Potency (Tov-21-G) | Potency (Tov112D) | activity, negative = cell killing [1, 3] -8.75% | activity, negative = cell killing [1, 4] -11.1% | activity, negative = cell killing [1, 5] -23.8% | activity, negative = cell killing [1, 2] -18.6% | Potency (astro)

CCN1CCN(c2cc3c(cc2F)c(=O)c(C(=O)O)cn3C2CC2)CC1
inactive: Potency (PA-1) | Potency (SKOV3) | Potency (Tov-21-G) | Potency (Tov112D) | activity, negative = cell killing [1, 3] 9.67% | activity, negative = cell killing [1, 4] -1.9% | activity, negative = cell killing [1, 5] -9.98% | activity, negative = cell killing [1, 2] 17.2% | Potency (astro)
